In PubChem BioAssay AID1159580 (chemical genetic matrix, 2015):
In all, about 5,500 compounds went through this assay and about 2,000 (36%) were called active. Inconclusive results (about 18%) are left out. No stated cut-off is given here; in the data, active means normalized growth mostly below about 0.91 (no sharp cut-off); inconclusive means no clear call, values can overlap the other calls; inactive means mostly above about 0.92. Some of the results follow.

Experiment: chemical genetic growth profiling, strain panel (AID 1159580);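 further: tested at 20 µM; growth read once vehicle control cultures reached saturation at 30 °C; 1 = growth at the plate median or of vehicle wells; lower values mean less growth of the strain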
Conditions: S. cerevisiae deletion strains, growth OD
[1] = locus YAR019C, strain CDC15, active compounds read low
[2] = locus YBL105C, strain PKC1, active compounds read low
[3] = locus YBR135W, strain CKS1, active compounds read low
[4] = locus YBR136W, strain MEC1, active compounds read low
[5] = locus YBR160W, strain CDC28, active compounds read low
[6] = locus YDL017W, strain CDC7, active compounds read low
[7] = locus YDL028C, strain MPS1, active compounds read low
[8] = locus YDL101C, strain DUN1, active compounds read low
[9] = locus YDL108W, strain KIN28, active compounds read low
[10] = locus YDL132W, strain cdc53, active compounds read low
[11] = locus YDL214C, strain PRR2, active compounds read low
[12] = locus YDR052C, strain DBF4, active compounds read low
[13] = locus YDR054C, strain cdc34, active compounds read low
[14] = locus YDR226W, strain ADK1, active compounds read low
[15] = locus YDR477W, strain SNF1, active compounds read low
[16] = locus YER123W, strain YCK3, active compounds read low
[17] = locus YER133W, strain GLC7, active compounds read low
[18] = locus YFL009W, strain cdc4, active compounds read low
[19] = locus YFL029C, strain CAK1, active compounds read low
[20] = locus YFR003C, strain YPI1, active compounds read low
[21] = locus YFR019W, strain FAB1, active compounds read low
[22] = locus YFR028C, strain CDC14, active compounds read low
[23] = locus YGR040W, strain KSS1, active compounds read low
[24] = locus YGR052W, strain FMP48, active compounds read low
[25] = locus YGR092W, strain DBF2, active compounds read low
[26] = locus YHR030C, strain SLT2, active compounds read low
[27] = locus YHR079C, strain IRE1, active compounds read low
[28] = locus YHR082C, strain KSP1, active compounds read low
[29] = locus YHR205W, strain SCH9, active compounds read low
[30] = locus YIL147C, strain SLN1, active compounds read low
[31] = locus YJL095W, strain BCK1, active compounds read low
[32] = locus YJL128C, strain PBS2, active compounds read low
[33] = locus YJL157C, strain FAR1, active compounds read low
[34] = locus YJR016C, strain ILV3, active compounds read low
[35] = locus YJR066W, strain TOR1 (second series), active compounds read low
[36] = locus YJR066W, strain TOR1, active compounds read low
[37] = locus YKL048C, strain ELM1, active compounds read low
[38] = locus YKL067W, strain YNK1, active compounds read low
[39] = locus YKL101W, strain HSL1, active compounds read low
[40] = locus YKL193C, strain SDS22, active compounds read low
[41] = locus YKL203C, strain TOR2, active compounds read low
[42] = locus YLR113W, strain HOG1, active compounds read low
[43] = locus YLR133W, strain CKI1, active compounds read low
[44] = locus YLR403W, strain SFP1, active compounds read low
[45] = locus YML070W, strain DAK1, active compounds read low
[46] = locus YMR001C, strain CDC5, active compounds read low
[47] = locus YMR205C, strain PFK2 (second series), active compounds read low
[48] = locus YMR277W, strain FCP1, active compounds read low
[49] = locus YNL006W, strain LST8, active compounds read low
[50] = locus YNL020C, strain ARK1, active compounds read low
[51] = locus YNL161W, strain CBK1, active compounds read low
[52] = locus YNL183C, strain NPR1, active compounds read low
[53] = locus YNL207W, strain RIO2, active compounds read low
[54] = locus YNL222W, strain SSU72, active compounds read low
[55] = locus YNL307C, strain MCK1 (second series), active compounds read low
[56] = locus YOL078W, strain AVO1, active compounds read low
[57] = locus YOL136C, strain PFK27, active compounds read low
[58] = locus YOR061W, strain CKA2, active compounds read low
[59] = locus YOR119C, strain RIO1, active compounds read low
[60] = locus YOR231W, strain MKK1, active compounds read low
[61] = locus YOR329C, strain SCD5, active compounds read low
[62] = locus YPL031C, strain PHO85, active compounds read low
[63] = locus YPL153C, strain RAD53, active compounds read low
[64] = locus YPL204W, strain HRR25, active compounds read low
[65] = locus YPL209C, strain IPL1, active compounds read low
[66] = locus YPL256C, strain CLN2, active compounds read low
[67] = locus YPR025C, strain CCL1, active compounds read low
[68] = locus YPR106W, strain ISR1, active compounds read low
[69] = locus YPR111W, strain DBF20, active compounds read low
[70] = strain NNK1, active compounds read low
[71] = strain TSCII, active compounds read low

Measured: normalized growth

Cc1cc(Cl)ccc1NNC(=O)c1ccno1
inactive: [1] 0.974 | [2] 0.958 | [3] 0.981 | [4] 0.968 | [5] 0.966 | [6] 0.97 | [7] 0.979 | [8] 0.967 | [9] 0.97 | [10] 0.987 | [11] 0.933 | [12] 0.968 | [13] 0.961 | [14] 0.976 | [15] 0.944 | [16] 0.884 | [17] 0.938 | [18] 0.974 | [19] 0.96 | [20] 0.967 | [21] 0.925 | [22] 0.979 | [23] 0.917 | [24] 0.996 | [25] 0.912 | [26] 0.954 | [27] 1 | [28] 1 | [29] 0.902 | [30] 0.971 | [31] 0.931 | [32] 0.927 | [33] 0.919 | [34] 0.987 | [35] 0.87 | [36] 1.01 | [37] 0.912 | [38] 0.939 | [39] 0.903 | [40] 0.971 | [41] 0.978 | [42] 0.871 | [43] 0.908 | [44] 0.903 | [45] 0.903 | [46] 0.962 | [47] 0.938 | [48] 0.978 | [49] 0.975 | [50] 0.912 | [51] 0.972 | [52] 0.953 | [53] 0.966 | [54] 0.978 | [55] 0.907 | [56] 0.977 | [57] 0.889 | [58] 0.946 | [59] 0.977 | [60] 0.899 | [61] 0.963 | [62] 0.942 | [63] 0.916 | [64] 0.904 | [65] 0.958 | [66] 0.958 | [67] 0.975 | [68] 0.945 | [69] 0.957 | [70] 0.955 | [71] 0.972

Cc1cc(Cl)ccc1NNC(=O)c1snnc1C
inactive: [1] 0.971 | [2] 0.949 | [3] 0.967 | [4] 0.949 | [5] 0.959 | [6] 0.951 | [7] 0.969 | [8] 0.968 | [9] 0.955 | [10] 0.978 | [11] 0.907 | [12] 0.957 | [13] 0.974 | [14] 0.977 | [15] 0.907 | [16] 0.816 | [17] 0.909 | [18] 0.979 | [19] 0.957 | [20] 0.957 | [21] 0.885 | [22] 0.958 | [23] 0.881 | [24] 0.965 | [25] 0.824 | [27] 0.919 | [28] 0.979 | [29] 0.919 | [30] 0.966 | [31] 0.888 | [32] 0.943 | [33] 0.881 | [34] 0.977 | [35] 0.841 | [36] 0.972 | [37] 0.935 | [38] 0.919 | [39] 0.914 | [40] 0.96 | [41] 0.962 | [43] 0.891 | [44] 0.887 | [45] 0.865 | [46] 0.951 | [47] 0.922 | [48] 0.958 | [49] 0.974 | [50] 0.894 | [51] 0.956 | [52] 0.942 | [53] 0.96 | [54] 0.956 | [55] 0.794 | [56] 0.954 | [57] 0.885 | [58] 0.866 | [59] 0.96 | [60] 0.878 | [61] 0.963 | [62] 0.911 | [63] 0.881 | [64] 0.874 | [65] 0.943 | [66] 0.881 | [67] 0.955 | [68] 0.976 | [69] 0.979 | [70] 0.955 | [71] 0.962
active: [26] 0.815 | [42] 0.84

Cc1cc(NNC(=O)c2ccccc2Cl)nc2c1c(C)nn2C
inactive: [1] 0.994 | [2] 0.989 | [3] 0.979 | [4] 0.979 | [5] 0.983 | [6] 0.987 | [7] 0.978 | [8] 0.994 | [9] 0.978 | [10] 0.978 | [11] 0.951 | [12] 0.99 | [13] 0.993 | [14] 0.976 | [15] 0.978 | [16] 0.938 | [17] 0.96 | [18] 0.98 | [19] 0.993 | [20] 0.987 | [21] 0.95 | [22] 0.973 | [23] 0.958 | [24] 1.01 | [25] 0.974 | [26] 1.07 | [27] 1.08 | [28] 1.05 | [29] 0.953 | [30] 0.984 | [31] 0.968 | [32] 0.966 | [33] 0.972 | [34] 0.988 | [35] 0.926 | [36] 1.08 | [37] 0.964 | [38] 0.958 | [39] 0.941 | [40] 0.985 | [41] 1.06 | [42] 0.93 | [43] 0.951 | [44] 0.968 | [45] 0.956 | [46] 0.992 | [47] 0.97 | [48] 0.986 | [49] 0.982 | [50] 0.973 | [51] 0.98 | [52] 1.03 | [53] 0.985 | [54] 0.989 | [55] 0.973 | [56] 0.978 | [57] 0.905 | [58] 0.94 | [59] 1.04 | [60] 0.978 | [61] 0.989 | [62] 0.97 | [63] 0.987 | [64] 0.945 | [65] 0.993 | [66] 1.05 | [67] 0.993 | [68] 0.999 | [69] 0.993 | [70] 0.998 | [71] 0.98

Cc1nnsc1C(=O)NNc1ccc(F)cc1F
inactive: [1] 0.951 | [2] 0.951 | [3] 0.956 | [4] 0.961 | [5] 0.956 | [6] 0.949 | [7] 0.97 | [8] 0.956 | [9] 0.965 | [10] 0.955 | [11] 0.706 | [12] 0.954 | [13] 0.929 | [14] 0.953 | [15] 0.711 | [17] 0.827 | [18] 0.965 | [19] 0.941 | [20] 0.968 | [22] 0.952 | [23] 0.789 | [24] 0.646 | [25] 0.636 | [27] 0.925 | [28] 0.85 | [29] 0.924 | [30] 0.967 | [31] 0.544 | [32] 0.938 | [33] 0.804 | [34] 0.962 | [35] 0.683 | [36] 0.791 | [37] 0.952 | [38] 0.819 | [39] 0.917 | [40] 0.96 | [41] 0.928 | [43] 0.812 | [44] 0.883 | [45] 0.696 | [46] 0.949 | [47] 0.906 | [48] 0.959 | [49] 0.975 | [50] 0.92 | [51] 0.945 | [52] 0.837 | [53] 0.961 | [54] 0.954 | [55] 0.678 | [56] 0.955 | [57] 0.808 | [59] 0.911 | [60] 0.908 | [61] 0.958 | [62] 0.858 | [63] 0.832 | [64] 0.917 | [65] 0.943 | [67] 0.957 | [68] 0.963 | [69] 0.966 | [70] 0.977 | [71] 0.947
active: [16] 0.459 | [21] 0.584 | [26] 0.831 | [42] 0.683 | [66] 0.602
